Measurements published in PubChem BioAssay (NCATS).
Values joined by “and” are separate entries in the source; they are usually repeats but may differ in a detail not shown here. Identical values can stand only once. Inconclusive results are not listed. Active and inactive are the calls of the source. Calls follow the shape of the full dose curve.

Experiment: qHTS Assay for Lipid Storage Modulators (AID 1519); as to activity change, negative = inhibition: % is scaled to controls: 0 for no effect and ±100 for the full control effect
Settings: Drosophila S3 cells, BODIPY lipid droplet/cell ratio, laser cytometry, cells loaded with oleic acid
Outline: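 Cells seeded at 5,000 per well were treated with compounds over a concentration series and loaded with oleic acid (400 uM, as added). Lipid droplet fluorescence (488 nm excitation, 500-530 nm channel) was read by laser-scanning cytometry and normalized to 20 uM Triacsin C.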

[1] = measured here: cell count channel max response
[2] = measured here: lipid channel max response

Row | SMILES | activity change, negative = inhibition (at 25.7 µM (top of the series)) | max response [1] | max response [2] | activity change, negative = inhibition (at 57.5 µM (top of the series))
1 | Nc1ccc(C(=O)NCC(=O)O)cc1 | -0.313% (inactive) | -0.767% | 0.146% | 
2 | CCC(Cc1c(I)cc(I)c(N)c1I)C(=O)O (configuration not stated) |  | 19.5% | 27.1% | 4.6% (inactive)
3 | CCCc1ncc(C[n+]2ccccc2C)c(N)n1 | -1.66% (inactive) | 1.76% | 0% | 
4 | OCCOCCN1CCN(C2=Nc3ccccc3Sc3ccccc32)CC1 |  | 10.4% | 19.3% | 5.93% (inactive)
5 | CC(=O)NO |  | 22.2% | 28.9% | 3.44% (inactive)
6 | CC[C@H](c1ccc(O)cc1)[C@@H](CC)c1ccc(O)cc1 | -3.44% (inactive) | -23% | -23.9% | 
7 | CCN(CC)CCOc1ccc2c(c1)C(=O)c1cc(OCCN(CC)CC)ccc1-2 |  | -3.23% | 9.04% | 7.59% (inactive)
8 | COc1cc(C(=O)NCc2ccc(OCCN(C)C)cc2)cc(OC)c1OC | -1.74% (inactive) | -6.84% | -7.91% | 
9 | CCN1CCCC(OC(=O)C(c2ccccc2)c2ccccc2)C1 (configuration not stated) |  | -5.03% | -14.3% | -10.7% (inactive)
10 | O=C(O)P(=O)(O)O |  | 17.9% | 24.7% | 3.11% (inactive)
11 | CCc1oc2ccccc2c1C(=O)c1cc(Br)c(O)c(Br)c1 | 0.0966% (inactive) | -13% | -17.1% | 
12 | N=C(N)N1CCc2ccccc2C1 | -0.877% (inactive) | -5.56% | -6.4% | 
13 | C[N+]1(C)CCC(=C(c2ccccc2)c2ccccc2)CC1 | 0.0072% (inactive) | 2.33% | 0.67% | 
14 | CCCCCN=C(N)N/N=C/c1c[nH]c2ccc(OC)cc12 |  | 15.4% and 9.7% | 28.4% and 15.4% | 10.2% (inactive) and 3.1% (inactive)
15 | CC(C(=O)O)c1cccc(Oc2ccccc2)c1 (configuration not stated) |  | 14.6% | 29.6% | 9.66% (inactive)
16 | CC(=O)Nc1ccc(S(=O)(=O)Nc2ccc([N+](=O)[O-])cc2)cc1 |  | 4.05% | 18.4% | 7.58% (inactive)
17 | O=C1C(=O)c2ccccc2C(O)=C1C1CCC(c2ccc(Cl)cc2)CC1 (configuration not stated) |  | 7.54% | 21.8% | 10.1% (inactive)

Row | SMILES | activity change, negative = inhibition (at 25.7 µM (top of the series)) | max response [1] | max response [2] | activity change, negative = inhibition (at 57.5 µM (top of the series))
18 | C[N+]12CCC(CC1)C(OC(=O)C(O)(c1ccccc1)c1ccccc1)C2 (configuration not stated) |  | 13% | 15.6% | 1.37% (inactive)
19 | COC(=O)C(c1ccccc1Cl)N1CCc2sccc2C1 (configuration not stated) |  | 3.08% | 15.9% | 8.17% (inactive)
20 | CCc1cc(Cl)c(OC)c(C(=O)NC[C@@H]2CCCN2CC)c1O | -7.25% (inactive) | -16.4% | -19.5% | 
21 | CC(=O)NCCCCCC(=O)O |  | 6.35% | 14.8% | 4.31% (inactive)
22 | CCOC(=O)Nc1ccc2c(c1)N(C(=O)CCN1CCOCC1)c1ccccc1S2 | -4.54% (inactive) | -0.906% | -3.86% | 
23 | CCN(CC)CCOC(=O)C(Cc1cccc2ccccc12)CC1CCCO1 (configuration not stated) |  | 20.1% | 24.7% | 2.17% (inactive)
24 | CN(C)CCOC(=O)C(c1ccccc1)C1(O)CCCC1 (configuration not stated) |  | 13.8% | 27.5% | 8.35% (inactive)
25 | CCOC(=O)c1ccc(N)cc1 | 4.88% (inactive) | -2.21% | -0.169% | 
26 | CCCCc1cc2ccccc2c(OCCN(C)C)n1 | -1.95% (inactive) | -12.7% | -12.3% | 
27 | CN1CCC(OC(c2ccccc2)c2ccccc2)CC1 | -2.89% (inactive) | -24.7% | -25.4% | 
28 | COc1cc(C)nc(-n2nc(C)cc2OC)n1 | -0.43% (inactive) | -1.69% | -3.43% | 
29 | Cc1ncc(CO)c(C=O)c1O |  | -8.99% | -15.3% | -6.06% (inactive)
30 | CC(C)(C)NC[C@H](O)COc1cccc2c1CCCC2=O | -0.268% (inactive) and -1.87% (inactive) | -9.82% and 1.67% | -10.4% and -0.857% | 
31 | Cc1c(-c2ccccc2)oc2c(C(=O)OCCN3CCCCC3)cccc2c1=O | 1.6% (inactive) | 5.61% | 7.37% | 
32 | CC(C)NCC(O)c1ccc2ccccc2c1 (configuration not stated) |  | 8.22% | 21.3% | 9.75% (inactive)
33 | CCCCNc1ccc(C(=O)OCCOCCOCCOCCOCCOCCOCCOCCOCCOC)cc1 | -1.21% (inactive) | -3.1% | -4.96% | 
34 | Cc1cc(-c2ccccc2)nnc1NCCN1CCOCC1 | 1.62% (inactive) | -6.4% | -4.28% | 
